# Data published in PubChem BioAssay (Tox21).
# Unmarked numbers belong to inactive results. The source made the active and inactive calls. Calls come from the whole dose curve.
# Test: qHTS assay to identify small molecule agonists of the sonic hedgehog signaling (Shh) pathway (AID 1259368);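 note: NIH/3T3-derived 3T3Gli1-Luc cells carrying a stable Gli1-driven firefly luciferase reporter; nearly all actives have a fitted effect of over 15% in size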
# Conditions: NIH/3T3 Gli1-Luc reporter, luciferase, 24 h, hits give high values; series mostly up to 92.4 µM
# Description: National Center for Advancing Translational Sciences [NCATS]
# NIH Chemical Genomics Center [NCGC]
# U.S. Environmental Protection Agency [EPA]
# National Institutes of Environmental Health Sciences [NIEHS]
# National Toxicology Program [NTP]
# The sonic hedgehog (Shh) pathway is essential for normal embryonic development. Dysregulation of the Shh pathway can cause severe developmental defects in organs. Therefore chemicals that interfere with the pathway are potential developmental toxicants. A cell line designated 3T3Gli1-Luc (DMB/OARSA/CFSAN/FDA, Laurel, MD), a NIH/3T3 derived clone containing stably integrated Gli1-Luc reporter is used to detect chemical interference of the Shh pathway, by changes in the expression of the firefly Luc gene under the control of the Gli1 transcriptional response element. This cell line was used to screen Tox21 libraries for identifying and prioritizing the potential developmental toxicants that interfere Shh pathway.
# 3T3 Gli1-Luc cells were dispensed at 2,000 per well in 5uL of culture medium into white solid bottom 1536-well plates (Greiner Bio-One, Monroe, NC) using a Multidrop Combi (Thermo Scientific, Waltham, MA) dispenser. The assay plates were incubated at 37 C and 5% CO2 for 4hr, and then 23nL of compounds dissolved in DMSO and positive control were transferred using a Pintool station (Wako, San Diego, CA). The assay plates were incubated at 37C and 5% CO2 for 24hr. For luciferase read, 4uL of Amplite Luciferase reporter gene assay reagent (AAT Bioquest, Inc. Sunnyvale, CA) was added to each well of the assay plates using Flying Reagent Dispenser (FRD, Aurora Discovery, San Diego, CA) and incubated at room temperature for 30min. The luminescence signal was measured using a ViewLux plate reader (Perkin Elmer, Shelton, CT).
# % is set by controls: 0 for no effect and ±100 for the full control effect.
SMILES,outcome,activity change
C=C(C)C(=O)OCc1ccccc1,inactive,
COc1cc(NS(=O)(=O)c2ccc(N)cc2)nc(OC)n1,inactive,
CCOc1cc(NC(C)=O)ccc1C(=O)OC,inactive,
Cc1ccccc1C(=O)Nc1ccc(C(=O)N2CCCC(N(C)C)c3ccccc32)cc1 (stereo not given),inactive,
CC(C)(C)c1cc(CCC(=O)NN)cc(C(C)(C)C)c1O,inactive,
c1ccc2c(c1)ccc1c3ccccc3ccc21,inactive,
NNc1nnc(NN)c2ccccc12,inactive,
CC(C(=O)O)c1ccc2c(c1)CC(=O)c1ccccc1S2 (stereo not given),inactive,
CC(C)CC(=O)O,inactive,
CCCC/C=C\CCCCCCCCCC=O,inactive,
CCCCCCOC(=O)CC,inactive,
CC(C)C(=O)OCCc1ccccc1,inactive,
CC(=O)Nc1ccc(S(=O)(=O)Nc2ccc([N+](=O)[O-])cc2)cc1,inactive,
CCCCCCCCCCCCCC,inactive,
CC(=O)Nc1cccc(C)c1,inactive,
C[C@@H](Oc1ccc(CNC(=O)c2cccnc2Oc2ccc3c(c2)OCO3)c(F)c1)C(=O)O,inactive,
N[C@@H](COP(=O)(O)O)C(=O)O,,-1.5% [at 18.9 µM]
COC(=O)c1ccccc1C(=O)c1ccc(OCCN2CCCCC2)cc1,inactive,
C=C1CC/C=C(\C)CC[C@@H]2[C@@H]1CC2(C)C,inactive,
Oc1ccccc1-c1nnco1,inactive,

SMILES,outcome,activity change
C=C(C)C(=O)OCC(C)(C)COC(=O)C(=C)C,inactive,
Nc1ccc(S(=O)(=O)Nc2ccc(Cl)nn2)cc1,inactive,
CCCC(=O)C(C)=O,inactive,
O=C(O)c1cc(Br)c(O)c(Br)c1,inactive,
On1nnc2ccccc21,inactive,
COC(=O)C1CC(=O)C(C(=O)OC)CC1=O (stereo not given),,-2.11% [at 8.39 µM]
CC(=O)c1ccc2c(c1)Cc1ccccc1-2,inactive,
CCC(C=O)CC,inactive,
COc1ccc2nc(SCc3ncc(C)c(OC)c3C)[nH]c2c1,inactive,
COCCOCCOCCOCCOCCO,inactive,
C=C(C)C(=O)OCCN(CC)CC,inactive,
O=C(O)C(=O)Cc1ccccc1,inactive,
C[Si](C)=O,,0.132% [at 8.39 µM]
CCCCOC(=O)c1ccccc1,inactive,
CCOC(=O)c1ncn2c1CN(C)C(=O)c1cc(F)ccc1-2,inactive,
FC(F)(F)c1ccccc1-n1ccnc1,inactive,
CCc1ccc(C=O)cc1,inactive,
CC(=O)c1sc(C)nc1C,inactive,
CC(C)CCCCOC(=O)c1ccccc1C(=O)OCCCCC(C)C,inactive,
COc1ccc2c(c1)C(=O)N(CCc1ccc(S(=O)(=O)NC(=O)NC3CCCCC3)cc1)C(=O)C2(C)C,inactive,
